From the supplement of paper PMC6522484
± gives the standard deviation of the averaged measurements.

What was measured:
DLD1 [1] = assay: cell viability (CellTiter-Glo) relative to plate median (fraction of plate median); higher = more viable cells; details: 5 µM; treatment time 24 h; reporter: 7TFP
Method in brief: (§1)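 Cells were seeded in 384-well plates; these were colorectal cancer lines stably transduced with lentiviral 7TFP or TCF4/Wnt firefly luciferase reporters. After 24 h, library compounds went in at a final 5 µM, and exposure lasted 24 h. Parallel plates were then read for firefly luciferase or CellTiterGlo luminescence, each well normalised to its plate median, with two independent replicates averaged.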

HCT116 = assay: as above; details: 5 µM; treatment time 24 h; reporter: TCF4/Wnt
Method in brief: as §1

SW480 [2] = assay: as above; details: 5 µM; treatment time 24 h; reporter: 7TFP
Method in brief: as §1

DLD1 [3] = assay: TCF/Wnt firefly luciferase reporter signal relative to plate median (fraction of plate median); higher = higher Wnt reporter signal; details: 5 µM; treatment time 24 h; reporter: 7TFP
Method in brief: as §1

SW480 [4] = assay: as above; details: 5 µM; treatment time 24 h; reporter: 7TFP
Method in brief: as §1

SMILES | cell viability (DLD1 [1]) | cell viability (HCT116) | cell viability (SW480 [2]) | TCF/Wnt firefly luciferase reporter signal (DLD1 [3]) | TCF/Wnt firefly luciferase reporter signal (SW480 [4])
CC(C)(Sc1cc(C(C)(C)C)c(O)c(C(C)(C)C)c1)Sc1cc(C(C)(C)C)c(O)c(C(C)(C)C)c1 | 0.947 ± 0.034 | 0.987 ± 0.061 | 0.955 ± 0.028 | 1.01 ± 0.035 | 1.035 ± 0.0071
O=C(O)c1cc(=O)c2c(Cl)cc(Cl)cc2[nH]1 | 0.944 ± 0.12 | 0.968 ± 0.059 | 0.976 ± 0.091 | 0.835 ± 0.021 | 0.911 ± 0.052
CC(=O)c1c(O)cc(O)cc1O | 1.02 ± 0.035 | 1.03 ± 0.035 | 1.04 ± 0.068 | 1.08 ± 0.042 | 0.938 ± 0.033
CCOc1ccc(C(=O)c2ccc(O)c(O)c2O)cc1 | 0.928 ± 0.13 | 0.97 ± 0.18 | 1 ± 0.052 | 0.964 ± 0.093 | 1.1 ± 0.071
COc1cc2occ(-c3ccccc3)c(=O)c2c(OC)c1C | 0.982 ± 0.015 | 1 ± 0.025 | 0.958 ± 0.021 | 1.15 ± 0.16 | 1.12 ± 0.05
Cc1cc(=O)oc2cc(O)cc(O)c12 | 1.05 ± 0.042 | 1.11 ± 0.11 | 1 ± 0.053 | 0.888 ± 0.12 | 0.975 ± 0.12
CC(CCc1ccc(O)cc1)NCCc1ccc(O)c(O)c1 (stereo not given) | 1.01 ± 0.018 | 1.06 ± 0.18 | 1 ± 0.037 | 0.928 ± 0.058 | 1.02 ± 0.088
CC(=O)Nc1c(I)cc(I)c(C(=O)O)c1I | 1 ± 0.16 | 0.987 ± 0.014 | 0.946 ± 0.055 | 0.995 ± 0.092 | 1.09 ± 0.099
O=C(O)CCCC[C@@H]1SC[C@@H]2NC(=O)N[C@@H]21 | 1.03 ± 0.063 | 0.954 ± 0.04 | 0.948 ± 0.0042 | 0.982 ± 0.022 | 0.963 ± 0.0042
FC(F)(F)C(Cl)Br (stereo not given) | 0.964 ± 0.035 | 0.898 ± 0.011 | 0.9715 ± 0.0035 | 1.02 ± 0.028 | 1.1 ± 0.092
Cc1ccc(S(=O)(=O)NC(=O)NN2CCCCCC2)cc1 | 0.911 ± 0.047 | 0.918 ± 0.018 | 0.968 ± 0.019 | 0.881 ± 0.071 | 0.998 ± 0.031
CC(C)[C@@H]1CC[C@@H](C)CC1=O | 1.01 ± 0.033 | 1.16 ± 0.11 | 1.04 ± 0.028 | 0.906 ± 0.087 | 0.904 ± 0.037
COc1cc(NS(=O)(=O)c2ccc(N)cc2)ncn1 | 0.88 ± 0.0092 | 0.9455 ± 0.005 | 0.931 ± 0.037 | 0.99 ± 0.028 | 0.941 ± 0.028
Nc1ccc(S(=O)(=O)Nc2ccccn2)cc1 | 0.971 ± 0.11 | 0.949 ± 0.067 | 0.981 ± 0.055 | 1.12 ± 0.028 | 0.915 ± 0.076
CCN(CC)C(C)CN1c2ccccc2Sc2ccccc21 (stereo not given) | 1.07 ± 0.11 | 1.02 ± 0.12 | 0.998 ± 0.045 | 0.927 ± 0.3 | 1.05 ± 0.078
O=C(O)c1ccc(S(=O)(=O)N(Cl)Cl)cc1 | 0.936 ± 0.027 | 1 ± 0.028 | 0.8755 ± 0.0078 | 0.937 ± 0.052 | 0.876 ± 0.03
CCN[C@@H]1C[C@H](N)[C@@H](O[C@H]2OC(CN)=CC[C@H]2N)[C@H](O)[C@H]1O[C@H]1OC[C@](C)(O)[C@H](NC)[C@H]1O | 0.992 ± 0.026 | 0.903 ± 0.052 | 0.978 ± 0.025 | 0.906 ± 0.15 | 0.953 ± 0.021

SMILES | cell viability (DLD1 [1]) | cell viability (HCT116) | cell viability (SW480 [2]) | TCF/Wnt firefly luciferase reporter signal (DLD1 [3]) | TCF/Wnt firefly luciferase reporter signal (SW480 [4])
NC[C@@H]1O[C@@H](O[C@H]2[C@H](O)[C@@H](O[C@H]3O[C@H](CO)[C@@H](O)[C@H](N)[C@H]3O)[C@H](N)C[C@@H]2N)[C@@H](O)[C@H](O)[C@H]1O | 0.986 ± 0.091 | 1.04 ± 0.014 | 0.94 ± 0.0042 | 1.02 ± 0.035 | 0.988 ± 0.031
Nc1ccc(S(=O)(=O)O)cc1.Nc1ccc(S(=O)(=O)O)cc1.[Zn] | 1.08 ± 0.18 | 1.01 ± 0.049 | 1.105 ± 0.0071 | 1.03 ± 0.12 | 1.015 ± 0.0071
CC(=O)O[C@H]1C[C@@H](OC(C)=O)C(C)(C)[C@@H]2C[C@@H](OC(C)=O)[C@]3(C)[C@H](CC[C@@]4(C)[C@H](c5ccoc5)OC(=O)[C@H]5O[C@@]534)[C@@]12C | 1.11 ± 0.14 | 1.18 ± 0.028 | 1.15 ± 0.042 | 1.07 ± 0.12 | 1.04 ± 0.021
N[C@H](Cc1ccccc1)C(=O)O | 1.03 ± 0.066 | 1.07 ± 0.064 | 1.01 ± 0.078 | 1.17 ± 0.05 | 1 ± 0.15
C[C@@H]1[C@H](O)[C@@H](C)/C=C/C=C/C=C/C=C/C=C/C=C/C=C/[C@H](O[C@@H]2O[C@H](C)[C@@H](O)[C@H](N)[C@@H]2O)C[C@@H]2O[C@](O)(C[C@@H](O)C[C@@H](O)[C@H](O)CC[C@@H](O)C[C@@H](O)CC(=O)O[C@H]1C)C[C@H](O)[C@H]2C(=O)O | 1.04 ± 0.076 | 1 ± 0.096 | 1.02 ± 0.089 | 1.06 ± 0.14 | 1.01 ± 0.018
CC1CCC2(OC1)OC1CC3C4CCC5C[C@@H](O)CCC5(C)C4=CCC3(C)C1[C@@H]2C (stereo partly drawn) [3beta-HYDROXYISOALLOSPIROST-9(11)-ENE] | 1.02 ± 0.021 | 0.997 ± 0.12 | 0.973 ± 0.052 | 1.02 ± 0.11 | 1.01 ± 0.016
CC(C)[C@@H](C)/C=C/[C@@H](C)[C@H]1CC[C@H]2C3=CC=C4C[C@@H](O)CC[C@]4(C)[C@H]3CC[C@]12C | 1.05 ± 0.05 | 1.03 ± 0.14 | 1.14 ± 0.099 | 0.912 ± 0.079 | 1 ± 0.083
O=C1NC(Cc2ccc(O)cc2)C(=O)N2CCCC12 (stereo not given) [cyclo(prolyltyrosyl)] | 0.9655 ± 0.0021 | 0.95 ± 0.023 | 1.025 ± 0.0071 | 0.998 ± 0.2 | 0.887 ± 0.05
O=c1ccn([C@@H]2O[C@H](COP(=O)(O)OP(=O)(O)OP(=O)(O)O)[C@@H](O)[C@H]2O)c(=O)[nH]1 | 0.986 ± 0.091 | 0.89 ± 0.016 | 1.04 ± 0.064 | 0.921 ± 0.27 | 0.958 ± 0.14
CC[C@@H](C)c1cc(=O)c2c(CO)cc3c(c2o1)C(=O)c1c(O)cccc1C3=O [Espicufolin] | 1.09 ± 0.092 | 1.13 ± 0.057 | 1.055 ± 0.0071 | 1.29 ± 0.15 | 1.06 ± 0.057
C=C1C(=O)O[C@H]2[C@H]1CC/C(C)=C/CC[C@@]1(C)O[C@@H]21 | 0.84 ± 0.12 | 0.998 ± 0.017 | 0.886 ± 0.044 | 0.825 ± 0.096 | 0.836 ± 0.049
CCC(CCC(C)C1CCC2C3CCC4CC(O)CCC4(C)C3CCC12C)C(C)C (stereo not given) | 1.11 ± 0.057 | 1.06 ± 0.021 | 1.06 ± 0.021 | 1.23 ± 0.078 | 1.01 ± 0.015
CCN(CC)CCNC(=O)c1cc(S(C)(=O)=O)ccc1OC | 0.99 ± 0.13 | 1.025 ± 0.0071 | 1 ± 0.023 | 0.971 ± 0.084 | 0.925 ± 0.039
C=C1CCC2C(CC2(C)C)C(=O)CCC1O (stereo not given) | 0.969 ± 0.037 | 0.962 ± 0.023 | 0.97 ± 0.0014 | 0.932 ± 0.025 | 0.9285 ± 0.0064
O=CNc1ccccc1C(=O)O [N-Formylanthranilic acid] | 0.936 ± 0.018 | 1.02 ± 0.021 | 0.92 ± 0.088 | 0.954 ± 0.12 | 0.689 ± 0.13
CN1CCC(=C2c3ccccc3Sc3ccccc32)CC1 | 1.004 ± 0.0092 | 0.913 ± 0.032 | 1.03 ± 0.059 | 0.874 ± 0.026 | 0.944 ± 0.071
CC(=O)Oc1ccc2c(c1C(C)C)CCC1C(C)(C)CCC[C@]21C (stereo not given in full) | 1.18 ± 0.22 | 1.15 ± 0.071 | 1.05 ± 0.05 | 0.98 ± 0.11 | 0.962 ± 0.047
